# Pf Dd2 growth: blocks in vitro growth of P. falciparum Dd2; Potency, µM (doses to about 28.9 µM), for inactives: at the highest dose activity, negative = inhibition, most hits filed as inhibitors; AID 1347417; 120,000 tested, 4.3% active; P. falciparum Dd2 growth, SYBR Green, 72 h; active = well fitted inhibition curve with a large enough effect;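 also: plate controls were DMSO vehicle for no effect and reference drug for full effect; nearly all actives have a fitted effect of over 65% in size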
#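 Readout: SYBR Green fluorescence, 485 nm excitation, 535 nm emission, after ~16 h lysis at 37C. Before that, Dd2-infected red cells (2.5% hematocrit) grew 72 h with compound, 29 uM top final concentration.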
# Numbers without * were called inactive; i = inactive; [ ] = another dose, or the depositor's remark. This is one part of a sample in which hits are shown more often than they occur. Potency is read from the fitted curve at half-maximal effect.
SMILES,Pf Dd2 growth
O=C1C2CN(Cc3ccc(F)cc3F)CCC2OCCN1Cc1ccccc1 (stereo unspecified),i
Cc1ccc(NC(=O)Cn2cc3c(n2)CCCC3)c(C)c1,3.2%
Cc1cccc(C(=O)N2C(C(=O)NCC(C)C)COC23CCN(C(=O)c2ccc(F)cc2)CC3)c1 (stereo unspecified),i
CC(C)(C)C(=O)Nc1nc2c(s1)C[C@@H]1[C@](C)(CO)[C@H](O)CC[C@@]1(C)[C@@H]2CC(=O)NCc1ccco1,i
COc1ccc(CN2CCC3(CC2)NC(=O)c2ccccc2O3)cc1,12.6µM*
COCCCNc1nc2c(S(=O)(=O)c3ccc(C)cc3)nnn2c2ccccc12,0.4%
CCOC(=O)c1ccc(N2C(=O)c3n[nH]c(-c4cccs4)c3C2c2ccc(CC)cc2)cc1 (stereo unspecified),10µM*
C[S+](=O)([O-])c1ccc(-c2nc(C(=O)N3CCOCC3)n3ccccc23)cc1,18.4%
CCOC(=O)C1(Cc2ccc(F)cc2)CCCN(C(=O)c2ccco2)C1 (stereo unspecified),i
O=C(NC[C@H]1OC[C@@H](NC2CCCC2)[C@@H]1O)c1cccs1,-16.8%[44.1 µM]
CCCC1=Nc2cc(C(=O)NC(C)c3ccccc3)ccc2Sc2ccc(C)cc21 (stereo unspecified),-13.8%
CCc1ccc(NS(=O)(=O)c2cc(Br)cc3c2N(C(C)=O)CC3)cc1,40.2%
O=C1NC2(CCCCC2)C(=O)N1CC(=O)N1CCCc2ccccc21,i
CCOc1ccc(C(=O)N2CCC[C@H]2c2nc(-c3ccccc3)no2)cc1OCC,i
CC(C)C(=O)N1Cc2ccccc2CC2(CCCN(Cc3ccccc3)C2)C1 (stereo unspecified),3.55µM*
COc1cccc(CNC(=O)Cn2c(=O)oc3cc(S(=O)(=O)N4CCC(C)CC4)ccc32)c1,-4.7%
CCNC(=O)CCc1c(C)nn(-c2cccc(C)c2)c1Oc1ccccc1C,-6.5%
COc1ccc(-c2cn3cc(C(=O)N4CCCC4)nc3c(=O)n2CC2CC2)c(F)c1,8.91µM*
COc1ccc(F)cc1-c1ccc(COc2ccc3c(cnn3CCC(=O)O)c2)cc1,-11.1%[44.1 µM]
O=C(Nc1ccccc1F)N1CC2CCC(C1)N2Cc1ccc(-c2ccsc2)cc1,-4.5%
Cc1oc2ncnc(N3CCCCC3)c2c1C(=O)NCC1CCN(Cc2cccc(F)c2)CC1,-17.0%
O=C(NC1CCN(Cc2ccccc2)CC1)c1ccc(Cn2c(=O)c3ccccc3n(Cc3ccc(Cl)cc3)c2=O)cc1,5.01µM*
Cc1ccccc1C(=O)NCCn1cccc1-c1nc(-c2ccc3c(c2)OCO3)no1,-12.1%
CCC(=O)N1CCC(Oc2ccc(C(=O)N3CCCCC3)cn2)C1 (stereo unspecified),5.2%
CCN(CC)CCOC(=O)c1ccc(NC(=O)CSc2cc(=O)n(CC)c3ccccc23)cc1,88.6%
SMILES,Pf Dd2 growth
Clc1ccccc1CNc1nc2ccccc2c2nc(-c3ccccc3)nn12,i
COc1cccc2ccc(-c3c(-c4ccccc4)ncn3CCNC(C)=O)nc12,-28.1%
O=C(NCCc1ccccc1)c1ccc(CSc2nc3ccncc3n2Cc2ccccc2F)cc1,7.08µM*
Nc1cc(=O)nc(SCC(=O)Nc2ccc(F)cc2)n1-c1ccccc1Cl,45.3%
COc1cccc(CN2C(=O)CCCCC2C(=O)NCCc2ccccc2)c1 (stereo unspecified),i
CCC(CC)C(=O)NC1CCN(c2cnn(C)c(=O)c2)CC1,17.1%
O=C(c1ccccc1)N1CCC2(CC1)N=C(c1cccc(Br)c1)NO2,i
O=C(NCc1ccccc1-c1ccccc1)c1cn(Cc2ccc(F)cc2)nn1,i
Cc1ncc(CO)c2c1Oc1nc(-c3ccccc3Cl)nc(SCc3ccccc3F)c1C2,4.47µM*
Cc1ccc2c(c1)N(C(=O)N1CCC(C(=O)NCCc3ccc(Cl)cc3)CC1)CC(C)O2 (stereo unspecified),8.91µM*
COc1ccc(Cc2nc3ccc(C(=O)NCCc4ccccc4)cc3o2)cc1,-10.7%
CC(=O)Nc1ccc(-c2ccc(=O)n3c2[C@@H]2C[C@@H](CN(C(=O)NC4CCCCC4)C2)C3)cc1,i
COc1cccc(-c2cn3c(n2)sc2cc(C(=O)NCCc4ccccc4)ccc23)c1,i
CCN(Cc1noc(C2CCC2)n1)C(=O)CN1C[C@@H]2CC[C@H](CC1=O)N2,-7.4%
CCCCNC(=O)CCC(=O)NNc1nc2ccccc2c2nc(-c3ccccc3)nn12,-20.8%
Cn1ccnc1CN1CCN(C(C(=O)O)c2cccc3c2OCC3)CC1 (stereo unspecified),-16.1%
Cc1nc(C)c(C(=O)N2CCc3nn(Cc4ccccc4)c(=O)n3CC2)s1,-23.8%
COc1ccc(S(=O)(=O)N2C[C@@H](Oc3cccnc3)C[C@@H]2C(=O)N2CCOCC2)cc1,-16.8%
CN1CCN([C@H]2CCN(c3ccnc4ccccc34)C[C@H]2CCC(=O)O)CC1,-3.4%
Cc1nc2scc(CC(=O)NCC(C)C)n2c(=O)c1-c1cc(C)n(-c2ccc(F)cc2)n1,i
c1cnc2nc(-c3c[nH]c4ccccc34)[nH]c2c1,-11.0%[44.1 µM]
CCNC(=O)N1CCCCC1c1noc(COCC2CC2)n1 (stereo unspecified),6.2%
CN1CC(=O)N(c2ccccc2)Cc2c(NCCCc3ccccc3)ncnc21,6.31µM*
O=C(NCc1nnc2cc(-c3nc(C4CC4)no3)ccn12)c1ccccc1Cl,-5.3%
Cc1noc(C)c1S(=O)(=O)NC1CCCN(C2CCCCCC2)C1 (stereo unspecified),-8.7%
SMILES,Pf Dd2 growth
Cc1cccc(=O)n1CCC(=O)N1CCCC2(CCC(=O)N(C3CC3)C2)C1 (stereo unspecified),-6.3%
CC(C)c1ccc(N2C(=O)N[C@@H]3CCN(C(=O)C4CCCCC4)[C@@H]3C2=O)cc1,i
Cc1ccc(C(=O)Nc2ccc(-n3c(C)nc4ccccc4c3=O)cc2)cc1[N+](=O)[O-],-9.8%
CC(CCc1ccccc1)NC(=O)CC(c1cccc2c1OCO2)c1c[nH]c2ccccc12 (stereo unspecified),-15.2%
O=C(c1ccccc1)N1CCC2(C1)C(=NC1CCCC1)NC(=O)N2c1cc(F)cc(F)c1 (stereo unspecified),-4.4%
CCOc1ccc(C(=O)NCCn2cccc2-c2nc(-c3ccccc3)no2)cc1OCC,10µM*
CCOC(=O)c1ccc(N2C(=O)c3[nH]nc(-c4ccc(C)cc4)c3C2c2ccc(O)c(OCC)c2)cc1 (stereo unspecified),7.08µM*
COc1ccccc1C(=O)Nc1ccc(OCc2cc(=O)n3cc(C)sc3n2)cc1,-23.1%
CCCCn1c(NCc2ccc(OC)cc2O)nc2ccccc21,7.94µM*
CCn1c(NCc2ccc(OC)c(OC)c2)nc2ccccc21,-4.7%
COc1ccc2oc(-c3ccc(C)c(NC(=O)Cc4ccc(Cl)cc4)c3)nc2c1,1.7%
COc1cc2c(cc1NC(=O)C(C)Oc1ccccc1)oc1ccccc12 (stereo unspecified),-15.9%
CCOC(=O)c1ccc(N2C(=O)c3n[nH]c(-c4ccco4)c3C2c2ccc(O)c(OCC)c2)cc1 (stereo unspecified),i
Cc1cc(C)cc(C(=O)Nc2cccc(-c3nnc4n3CCCC4)c2)c1,3.16µM*
N[C@@H](Cc1ccc(O)cc1)C(=O)N1CCc2c(nc(-c3cccnc3)[nH]c2=O)C1,-18.2%
O=C(NCc1ccco1)N1c2ccccc2CC1c1nc(C2CC2)no1 (stereo unspecified),i[5.79 µM]
COc1cccc(-c2cn3c(n2)N(C(=O)C2CCC2)CCC3)c1,-59.1%
Brc1csc(CN2CCc3nc(Nc4ccccc4)ncc3C2)c1,10µM*
CC(=O)N[C@@H]1[C@@H](NC(=O)c2cn[nH]n2)[C@H]2CCO[C@H]21,-1.1%
Cc1ccc(NC(=O)Nc2nnc(N3CCCC3)s2)c(C)c1,52.5%
Cc1ccc2c(C)c(C(=O)NC3CC(c4nnc(CN(C)C)n4C)C3)oc2c1 (stereo unspecified),-7.7%
CCc1ccccc1-n1nc(-c2c(C)nc3scc(CC(=O)N4CCCC4)n3c2=O)cc1C,i
O=C(NC[C@H]1OC[C@@H](NCc2ccccc2O)[C@@H]1O)c1cccs1,i

# Compound activity from PubChem.
